Pf growth 96h: P. falciparum growth inhibition at 96 hours | P. falciparum luciferase reporter growth, 96 h | Potency, µM (highest dose often 28.7 µM), without a hit: at the highest dose activity change, negative = inhibition, usual class: inhibitors | hit rate 6.9% among 320,000 | AID 504834; active = well fitted inhibition curve with a large enough effect; inconclusive = small, poorly fitted or top-dose-only effect, or another doubt; inactive = no such curve, though single readings can be large or run the other way; also: % is scaled to controls: 0 for no effect and ±100 for the full control effect
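Infected RBCs, 2% Hct / 0.05% parasitemia final; luciferase-reporter P. falciparum; cpd 96 h, 37 C, 5% CO2; luciferase detection reagent; luminescence.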
SARS PLP yeast: SARS-CoV PLP inhibition in yeast; AID 485353; Potency, µM (series often up to 32.9 µM), inactives show at the top dose activity, positive = growth rescue, usual class: activators; hit rate 0.19% among 330,000; S. cerevisiae expressing SARS-CoV PLpro, growth rescue; also: 0% is about no effect; nearly all actives have a fitted effect of over 55% in size
Pf growth 48h: inhibits P. falciparum growth in the first generation, 48 h | AID 504832 | hit rate 5.9% among 310,000 | P. falciparum luciferase growth in erythrocytes, 48 h | Potency, µM (top dose mostly 28.7 µM), without a hit: top-dose activity change, negative = inhibition, usual class: inhibitors; active = well fitted inhibition curve with a large enough effect; inconclusive = small, poorly fitted or top-dose-only effect, or another doubt; inactive = no such curve, though single readings can be large or run the other way; also: % is scaled to controls: 0 for no effect and ±100 for the full control effect
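Firefly luciferase activity from engineered P. falciparum reports growth; inhibitors lower the luminescent signal. Cultures contained 2% hematocrit erythrocytes at 0.1% final parasitemia.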
RE007 growth inh: less growth of the S. pombe RE007 Vpr strain; hit rate 0.21% among 360,000; AID 651644; S. pombe RE007 Vpr strain, BacTiter-Glo ATP luminescence, 24 h; Potency, µM (doses to about 92.2 µM), for the others: at the highest dose activity change, negative = less growth, most hits filed as inhibitors; active = well fitted falling curve with a large enough effect; inconclusive = small, poorly fitted or top-dose-only effect; inactive = no such curve, though single readings can be large or run the other way; also: % is scaled to controls: 0 for no effect and ±100 for the full control effect; nearly all actives have a fitted effect of over 50% in size
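Fission yeast strain RE007, carrying one chromosomally integrated HIV-1 vpr copy, was seeded at OD 0.01 in PMG+AL medium with 23 nL pinned compound. After 24 h at 30 °C and 99% humidity, viability was read by BacTiter-Glo luminescence.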
NS1 inh: inhibitors of influenza NS1 protein function; hit rate 0.4% among 270,000; AID 2326; Potency, µM (titrated, usually from 46.1 µM), for inactives: at the top dose activity, positive = more growth; also: actives are rising curves; nearly all actives have a fitted effect of over 50% in size
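OD600 was taken as the measure of yeast growth restored by compound in an NS1-expressing S. cerevisiae strain. Cells had been washed out of glucose medium and diluted 1:100 into galactose -URA medium, pH 6.0.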
Numbers without * were called inactive; i = inactive; ? = inconclusive; / = not tested or not shown; [ ] = another dose, or the depositor's remark. Rows were chosen to be rich in hits. Some 9.5% of all compounds tested hit in one or more screens of this group. Unless noted, calls follow the shape of the full dose curve. Potency is read from the fitted curve at half-maximal effect.

SMILES | Pf growth 96h | SARS PLP yeast | Pf growth 48h | RE007 growth inh | NS1 inh
O=S(=O)(c1ccccc1)N1CN2CN(C1)CN(S(=O)(=O)c1ccccc1)C2 | / | / | / | / | 2.6%
CCOc1cc2c(cc1OCC)C(C(=O)O)C(c1cc(OC)c(OC)c(OC)c1)N(C)C2=O (configuration not stated) | ? | -0.4% | ? | -1.7% | -7.3%
COc1ccc(C(=O)Nc2cccc(OC(=O)c3ccc(C)c(C)c3)c2)cc1 | 246.2% | 0.1% | 3.5% | 8.3% | 21.5%
Cc1cccc(/C=N\N=C\c2cccc(C)c2)c1 | 7.38µM* | 6.8% | ? | -13.8% | -11.0%
O=C(CSc1ccc(S(=O)(=O)N2CCOCC2)cn1)Nc1ccc(F)c(F)c1 | ? | -3.7% | -18.3% | -14.3% | /
COc1ccc(-n2c(C)cc(C(=O)COC(=O)Cn3cnc4ccccc43)c2C)cc1 | 48.0% | -10.8% | 13.1µM* | 3.6% | -59.0%
CCOC(=O)c1sc(Nc2nc3cc4c(cc3s2)OCO4)cc1C | 9.28µM* | 8.4% | 8.28µM* | 1.3% | ?
CC1(C)CC(=O)C(C=Nc2ccccc2Sc2ccccc2)=C(O)C1 | 24.6% | 3.5% | -0.7% | 20µM* | -5.9%
O=S(=O)(O)CCCS(=O)(=O)O | 4.9% | / | -9.4% | / | /
CC(=O)O[C@H]1CC(C)(C)C(=C=C/C(C)=C/C=C/C(C)=C/C=C/C=C(C)/C=C/C=C(\C)C(=O)C[C@@]23O[C@]2(C)C[C@@H](O)CC3(C)C)[C@](C)(O)C1 | ? | 1.5% | 9.28µM* | -14.5% | -3.3%
CC12CCC(C(=O)N(CC(O)CN3CCCCCC3)C1=O)C2(C)C (configuration not stated) | 31.0% | -20.5% | 6.2% | 13.5% | -3.0%
COc1ccc(C2=Nn3c(nnc3-c3ccccc3)SC2)cc1OC | -26.1% | -2.8% | / | 15.7% | -3.1%
COc1cnc(-c2ccccn2)nc1Sc1c(Cl)cccc1Cl | 2.08µM* | 15.7% | 1.65µM* | 4.2% | -1.8%
Cc1ccc(CCS(=O)(=O)c2ccc(C(C)(C)C)cc2)cn1 | -8.9% | -2.0% | 111.8% | 0.9% | -3.5%
COc1ccc(CCNC(=O)c2sc(=S)n(C)c2N)cc1 | 1.85µM* | -1.5% | 14.5% | -16.6% | -11.6%
CCCCC1=CC2=CC(=O)C(C)(OC(=O)CC)C(=O)C2=CN1CCc1c[nH]c2ccccc12 (configuration not stated) | 10.4µM* | -2.8% | 8.28µM* | -12.7% | ?
Cc1cc(C)cc(N(C(=O)c2ccccn2)C(C(=O)NC2CCCCC2)c2cccs2)c1 (configuration not stated) | ? | -0.5% | ? | -4.2% | -3.3%
Cc1nn(C)cc1/C=N/NC(=O)c1ccc2c(c1)OCO2 | 49.1% | -0.3% | 31.8% | -9.9% | 2.3%
COC(=O)c1sccc1S(=O)(=O)Nc1ccc(S(N)(=O)=O)cc1 | 8.8% | 1.3% | 16.2% | -5.6% | -1.1%
CSc1nc2c(c(=O)[nH]c(=O)n2C)n1CCCc1ccccc1 | 15.6% | 1.8% | 3.9% | 7.2% | 1.2%
O=C(NCCc1ccccc1)C1CCCN(c2cnccn2)C1 (configuration not stated) | 18.8% | 3.9% | -10.9% | 0.1% | 14.5%
CN(C(=O)COc1cc(=O)n(C)c2ccccc12)c1ccc(Br)cc1 | 10.4µM* | 4.4% | ? | -4.8% | -38.0%
COc1ccc2nc3oc(C(=O)NC4CCN(Cc5ccccc5)CC4)cc3cc2c1 | 45.7% | 4.6% | ? | -8.7% | -7.3%
Cc1ccc(-c2nnc(N3CCCCC3)c3ccccc23)cc1 | -24.8% | -0.9% | ? | 37.4% | -67.3%
COc1cc(C(=O)Nc2nc3ccccc3s2)ccc1OCc1c(C)noc1C | ? | -2.3% | 11.7µM* | 3.3% | -3.1%
SMILES | Pf growth 96h | SARS PLP yeast | Pf growth 48h | RE007 growth inh | NS1 inh
CS(=O)(=O)N1N=C(c2ccco2)CC1c1ccccc1Cl (configuration not stated) | -7.2% | -1.2% | -19.4% | 6.6% | 0.6%
CCOC(=O)c1c(/N=C/N(C)C)sc(/C=N/Nc2ccccc2)c1-c1ccccc1Cl | ? | -16.0% | 6.57µM* | 8.5% | 14.7%
CCOc1ccccc1Nc1nc(-c2sc(NC(=O)c3ccco3)nc2C)cs1 | 2.33µM* | -5.2% | 14.7µM* | -3.2% | 21.0%
CCOC(=O)CSc1ncnc2c1cnn2-c1ccc(C)cc1 | 13.1µM* | -0.7% | 28.3% | -15.5% | -0.6%
COc1cccc(/C=N/NC(=O)C(=O)N2CCCCCC2)c1O | 50.4% | 5.8% | -4.7% | -0.4% | -10.1%
CCOC(=O)c1c(C)[nH]c(C)c1C(=O)COC(=O)CCc1ccccc1 | / | 3.4% | / | -2.4% | /
Cc1nc2cc(N3CCN(C)CC3)c(NC(=O)Cc3ccccc3)cc2c(=O)n1Cc1ccccc1 | -7.4% | 4.3% | 10.4µM* | -6.4% | -0.6%
CCOc1ccc(OCCC(=O)OCC(=O)N2CCN(S(=O)(=O)c3ccc(Cl)cc3)CC2)cc1 | -3.5% | -1.5% | -21.4% | -9.2% | -41.8%
CC(=O)Nc1ccc(CN2C(=O)C(CCc3ccccc3)ON=C2c2cnccn2)cc1 (configuration not stated) | / | / | / | 0.8%[18.4 µM] | /
Cc1ccc(NC(=O)CSCC(=O)NCCc2ccccc2)c(C)c1 | ? | 4.9% | 2.6% | -2.9% | /
CCC(C(=O)NC1CCCC1)N(C(=O)Cn1nnc(-c2ccc(C)o2)n1)C(C)(C)C (configuration not stated) | 2.33µM* | 5.2% | ? | -9.6% | -0.8%
CCN(CC)c1ccc(-c2nnc(SCC(=O)N(CCOC)c3c(N)n(CC(C)C)c(=O)[nH]c3=O)o2)cc1 | ? | -1.1% | 1.65µM* | -2.2% | /
CC(C)(C)c1ccc(SCCc2ccccn2)cc1 | 189.8% | 0.3% | 175.5% | 14.1% | -8.3%
O=C1/C(=C/c2ccccc2)Nc2ccccc21 | 3.7µM* | -21.7% | ? | ? | -116.3%
O=C(c1ccccc1)c1c2c(cc3sc4ccccc4[n+]13)-c1cccc3cccc-2c13 | 0.465µM* | -59.1% | 0.928µM* | 8.7% | -56.1%
COC(=O)c1ccc(N=Nc2ccccc2)cc1 | i | -4.4% | 232.3% | 0.3% | /
NC1=N[C@H](c2ccc(Cl)cc2)N(c2ccc(S(N)(=O)=O)cc2)C(N)=N1 | / | / | / | / | -5.3%
O=C(N/N=C/C(Cl)=C\c1ccccc1)c1ccco1 | 3.7µM* | -4.0% | 1.85µM* | -21.1% | -59.5%
O=C1CC2(CCN1)CCN(Cc1ccccc1)CC2 | / | / | / | 2.2% | /
